In PubChem BioAssay AID1159506 (National Center for Advancing Translational Sciences (NCATS), 2015) one finds seed-corrected z-score data, which are given here for 85 sequences.

Over roughly 59,000 sequences, the read-out has its median near -0.00055; the lowest 2% begin near -2. The full list was thinned out, with the lowest values kept by preference.

A short description of the test: Identification of proteins required for the processing of the EWS-FLI1 nascent transcript.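 Note: robust z of luciferase light less the median z of siRNAs with the same seed.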 As to conditions: TC32 Ewing sarcoma NR0B1-luc vs CMV-luc (EWS-FLI1 target promoter against control promoter), 48 h; screened at 20 nM (by protocol). How it is done: Ewing sarcoma (ES) cells depend on the EWS-FLI1 fusion transcription factor for cell survival. Using an assay of EWS-FLI1 activity and genome-wide siRNA screening we have identified proteins required for the processing of the EWS-FLI1 nascent transcript. Parallel genome-wide siRNA-mediated RNAi screens were conducted in Ewing sarcoma TC32 cell lines expressing a luciferase (luc) reporter protein driven by either the promoter of the EWS-FLI1 target gene NR0B1 (TC32-NR0B1-luc) or the CMV promoter (TC32-CMV-luc). Luciferase activity was assessed 48 hours post siRNA-transfection.
Twenty microl of serum-free media containing Lipofectamine RNAiMax (0.05 microl) was added to wells containing siRNA (0.8 pmol). Lipid and siRNA were allowed to complex for 45 min at ambient temperature before addition of 600 cells in RPMI-1640, 20% FBS to yield final transfection mixtures containing 20 nM siRNA in RPMI-1640, 10% FBS. Luciferase expression was measured using OneGlo (Promega, Madison, WI). The genome-wide screening campaign was conducted using Ambion's human genome library version 4.1 (Ambion, Austin TX). This library targets approximately 21000 human genes, three siRNAs per gene. Each siRNA is arrayed in an individual well of a 384-well plate. Parallel transfections were conducted in TC32-NR0B1-luc and TC32-CMV-luc cell lines and luciferase expression (OneGlo, Promega) was assayed 48 h later on a PerkinElmer Envision 2104 Multilabel plate reader (PerkinElmer, Waltham, MA). Qiagen's AllStars Negative control was incorporated on all screening plates for normalization (16 wells per plate). Qiagen, Germantown, MDsiGL4 was incorporated as a positive transfection control (16 wells per plate) on all plates. […] The raw luciferase data for the NR0B1- and CMV-luc screens were normalized and z-score-MAD transformed using standard methods (Chung et al., 2008). The miRNA-like seed sequence of every siRNA was determined and the median z-score for all siRNA sequences with the same seed sequence was calculated. This z-score was subtracted from the z-score associated with each siRNA with that seed sequence to generate a seed-adjusted z-score value (Z) that was used when the results for the three siRNAs corresponding to each gene were compared (Marine et al., 2012)
In the case of UUGGGAAGCAGGUGCAUGC against LAIR1, the seed-corrected z-score is -2.03.

AUAGGUGUCCUUCAGGUCC against MYL5: the seed-corrected z-score was -0.00285.

In turn, UUCUGUCCCAUAAAUAGAG against TMEM207 showed a seed-corrected z-score of -0.0552.

Sequence UUUGUUGUAGUCACAUUCC against S100A3 yielded a seed-corrected z-score of -1.11.

For UAUCCAUUUUCCUCUAUCC against FGF10, the seed-corrected z-score was -0.261.

As for AUUGGAUCAGUGGAGCUCU against SPANXN4, the seed-corrected z-score was 0.397.

UAGGUAACCAUAGUACUCA against ISY1: the seed-corrected z-score was -2.1.

Take UACUUGUUGAGUGUCUCAG against CXCR1: the seed-corrected z-score is -1.52.

Sequence UAAUGUAGAACAUUUUGAC against LECT2 displayed a seed-corrected z-score of 0.659.

For the sequence UUCCCGUGAACCGUUGAUC against PNLIPRP3, the seed-corrected z-score is 0.389.

The sequence UCCUUGUCCACAUGGAGAC against CREBZF registered a seed-corrected z-score of -1.01.

As to UCCUCUGUAACCACACUCG against GPT2, the seed-corrected z-score is -0.193.

Turning to UGCGGUUGACCGUAUAGAC against KBTBD13, the seed-corrected z-score is -2.49.

UGCUGAACUAGGGAAGUGC against MAGIX returned a seed-corrected z-score of -0.0881.

On to UGAUGAUUAUCUUUGAAUG against IGFBP3, for which the seed-corrected z-score was 0.761.

With UUCAGUACCAGGCUGGGUG against COMT, the seed-corrected z-score was 0.499.

Take UCAGCAACAACGGAUAUCG against PLEKHG7: the seed-corrected z-score stood at -0.178.

On to AUCGCUGUAGCACUUGUGC against PKP3, for which the seed-corrected z-score was -0.54.

The sequence AUAUUUCAAGGCAAGCUUC against DNAJC5 returned a seed-corrected z-score of 0.415.

For AAUUUAUUCCAAACUUGUC against ME3, the seed-corrected z-score was -2.03.

For the sequence UACAGGGUCAGGGAGAGGU against PTPN6, the seed-corrected z-score is -2.18.

Sequence UCAUCUACCUGUAUUACCU against CDCA8 registered a seed-corrected z-score of -0.479.

The sequence AAAGUCUCCAGUUAAUAGC against MRPL46 gave a seed-corrected z-score of 1.41.

Sequence UUGCAUUUUCAGGUACUUG against RDH5 had a seed-corrected z-score of -0.555.

In turn, UCGUCUAUUGAUGAUGUCG against AQR returned a seed-corrected z-score of -2.1.

UUGUAGAUGCUGAAUGUCC against DNAAF1: the seed-corrected z-score is 0.337.

Sequence AUCUUGGUGAUUUCGCGGC against NDN came in with a seed-corrected z-score of -2.11.

Sequence UCUGCUGCUCGUCAAGUUC against MAP2K2 gave a seed-corrected z-score of 1.77.

As to UUUGGUAAACUUCUGACUC against AFP, the seed-corrected z-score was 0.408.

As to UAUCAUUGCGUGUUGCUGC against BBOF1, the seed-corrected z-score is 0.0553.

UGGGAUAUCACCAACGACG against CCDC168: the seed-corrected z-score is -0.371.

UAUGCUUGCAGUCCACUGG against DYNLT3: the seed-corrected z-score is 1.02.

The sequence UUGAUCAACAUAAUCAAGC against ASB14 registered a seed-corrected z-score of -0.125.

The sequence GUCAGGUAGAAGACCACAC against MRGPRG registered a seed-corrected z-score of -2.24.

In the case of UAUGCGCUUUGAGACUAGC against ZNF236, the seed-corrected z-score was -0.344.

For AAUGUAUCUAAGCAACUUC against DDIAS, the seed-corrected z-score was found to be -0.473.

As for UUGACAUUUACUUCAGUUU against TRABD, the seed-corrected z-score is 0.607.

As for UCACUAGCAAGGUUCUCCC against LARP4B, the seed-corrected z-score is 0.24.

UCGUCUAAAAUGACUAACG against SACS had a seed-corrected z-score of 0.485.

Regarding ACAUGAUCAACUGGUAGUC against TTBK1, the seed-corrected z-score was -4.16.

With UUAUCUGCUUUAGAUUUGC against PYROXD1, the seed-corrected z-score is -0.293.

In turn, UCCACGAAUAGCAAUAUGC against KIDINS220 showed a seed-corrected z-score of -1.19.

Sequence UGUAGUAUAUGAUCGACCU against LOC728613 had a seed-corrected z-score of -11.7.

Sequence ACAAUGGAAAGCACCUUCC against RINL displayed a seed-corrected z-score of 0.198.

With UUCCUUAACCCAUCUACAG against C2orf49, the seed-corrected z-score was 0.273.

For the sequence AUGGCUUCAACAAGCAUCU against HGH1, the seed-corrected z-score was -0.109.

The sequence UUCUUUUCCACCUCCAUAG against HDGF gave a seed-corrected z-score of -12.4.

For UUCGGCACCAUUCACAGAG against FAM57A, the seed-corrected z-score was 0.0703.

In turn, AGUCAUUUAAACUUGAUCC against TMSB4X yielded a seed-corrected z-score of 0.898.

On to UGAAGGAAGAAUCGUCGCC against PTHLH, for which the seed-corrected z-score came to -0.782.

As for ACAGCAAGCAUUCAGAGUC against MMS19, the seed-corrected z-score is 0.146.

For UAUAUCAUUAAGCAAUGCC against SF3B1, the seed-corrected z-score is -3.22.

The sequence AAUCUCACAACAGUUAUGG against MTMR8 returned a seed-corrected z-score of 0.0648.

As to AACCGGAUUAAGGAAAGUG against BTBD1, the seed-corrected z-score is -0.375.

For the sequence UUUACCACAGGUUUCUUCC against HIRIP3, the seed-corrected z-score is -0.591.

Regarding UAACUUGUUUGUUUACAAC against RPL21P62, the seed-corrected z-score was -3.04.

UUGAGAGUAGAGACUGAGC against MKL2 came in with a seed-corrected z-score of -0.474.

In turn, AGACUUGCGAACAUGAUUC against CGGBP1 had a seed-corrected z-score of 0.518.

UCGCUGACUCCAGAUAUGC against AP1G2 registered a seed-corrected z-score of -0.0794.

Sequence UUUGAUUGAGGCAUAUGCG against REEP6 gave a seed-corrected z-score of 1.08.

For UCUUCACGCAGUAUCUUUC against SLC25A13, the seed-corrected z-score was found to be 1.22.

In turn, UCCUGGAUUGGGAAGGUGC against C9orf172 displayed a seed-corrected z-score of -0.383.

The sequence UAAUAUGAUGUCUUCAACC against GABRQ yielded a seed-corrected z-score of 0.559.

Sequence UCACGUUUCACCAAGAUGC against EIF4A3 displayed a seed-corrected z-score of -2.2.

UAUGACAUCGGAGACCUUC against MEN1 came in with a seed-corrected z-score of 0.259.

As to UCAUUGUUCAAGGUCAUUC against ABTB2, the seed-corrected z-score was 0.182.

The sequence UGUUCUAUAGGUAACACUC against ZNF559 registered a seed-corrected z-score of -0.628.

On to UCUGGGCGUAGACAACUGC against CNTFR, for which the seed-corrected z-score was -2.12.

UGUUCUUUAAGCCUUUCCA against BLOC1S5 displayed a seed-corrected z-score of -0.0488.

UUUGCUCCCUUCACUCUGC against DVL1 displayed a seed-corrected z-score of 0.689.

As to UCAUCCUCCAGGAUCAUGG against ZSCAN2, the seed-corrected z-score is -0.868.

Take UUACUUAGAGGAGAUACCA against IGFBP7: the seed-corrected z-score was -0.294.

Consider UUGUAUUCCACAGAAGUAA against SLC25A41, for which the seed-corrected z-score was 0.115.

The sequence UGGUUUGUCAGCGGGAUUC against MINK1 registered a seed-corrected z-score of -2.53.

In the case of AGUAUUAUCACGUUAGUGG against NUP88, the seed-corrected z-score was determined as -0.85.

Consider UUUAAUGUCCCAGUCCUCG against TMEM160, for which the seed-corrected z-score amounted to 0.858.

Sequence UGAGUUUCCGUACCACACC against PRDM12 showed a seed-corrected z-score of -2.92.

ACGAUUACAACUUCGAUCC against DOCK7 had a seed-corrected z-score of 1.63.

UUUGUUCCAGGGAUGUACU against CYCS displayed a seed-corrected z-score of 0.577.

Take AAUCUUGGUCUUACUGUCC against PKN1: the seed-corrected z-score was -1.59.

The sequence UCUAUGGGCAGUGGCAUCU against GOLGA2P10 displayed a seed-corrected z-score of -1.07.

Turning to UUAGCAUCUGCAGCAUUCU against RBMY2DP, the seed-corrected z-score is -0.255.

ACCUUGACCACACUUAUUU against VSTM2L displayed a seed-corrected z-score of -1.03.

For UCAUUGGAUUCCAAAAUCC against ADAM18, the seed-corrected z-score amounted to 0.186.

For the sequence UGAAGUUCAGGUUCGUAAC against TBPL1, the seed-corrected z-score is -2.64.
